Measured values from ChEMBL document CHEMBL4513216, “Probing the Open Global Health Chemical Diversity Library for Multistage-Active Starting Points for Next-Generation Antimalarials” (ACS Infect Dis, 2020).
In all, about 69,000 compounds went through this assay and about 8,600 (12%) showed an effect of 50% or more. The list comes from a sample in which strong results are over-represented; it also holds similar structures and randomly drawn compounds.

What follows are compounds tested on Plasmodium berghei (assay: Screen against P. berghei liver stage (PbLuc), transformed with Luciferase, at 10uM). Conditions: tested at 10 uM.
Type: functional, HepG2
With `Cc1cc(C)n(CC2CCCCN2C(=O)CCc2ccncc2)n1` (stereo not drawn) the INHIBITION was 4.52%. With `Cc1cccc(C(=O)N2CCCCC2c2[nH]ncc2S(C)(=O)=O)c1` (stereo not drawn) the INHIBITION was 4.08%. `CCc1ccsc1C(=O)N1CCS(=O)(=O)CC1` was tested, and the INHIBITION was 53.7%. `Cc1nnc(CNCC2(O)CCCN(Cc3ccc(F)c(F)c3)C2=O)[nH]1` (stereo not drawn) gave an INHIBITION of -1.33%. Compound `Cc1ccc(-c2cn[nH]c2C2CCCN(c3cc(N)ncn3)C2)cc1` (stereo not drawn) has an INHIBITION of 75.4%. `Cc1nn(C)c(Cl)c1C1CCCN1Cc1nnc(C2CC2)n1C` (stereo not drawn) gave an INHIBITION of 7.93%. With `COCCO[C@H]1CCN(C(=O)c2ccc[nH]2)[C@H]1Cc1ccncc1` the INHIBITION was 42.6%. Work on `CCCc1nc(C(=O)N(C)Cc2cc(CC)no2)cs1` yielded an INHIBITION of -59.5%. With `NCC(c1ccc(Cl)cc1)N1CCc2sccc2C1` (stereo not drawn) the INHIBITION was 71.2%. `Cc1ccsc1C(=O)NC1CCN(c2cnn(C)c2)C1=O` (stereo not drawn) showed an INHIBITION of 65.5%. `c1ccc(-n2ccc(CNCC3CCCN3c3cccnn3)n2)cc1` (stereo not drawn) was tested, and the INHIBITION was 16.9%. `CCC1CCCCN1CCNC(=O)N1CCN(Cc2ccon2)CC1` (stereo not drawn) was tested, and the INHIBITION was 50.8%. With `CC(=O)NCCNC(=O)c1cnc(-c2ccc(C)cc2C)s1` the INHIBITION was -74.9%. With `CCOCCN1CCN(CCOC)CC1C` (stereo not drawn) the INHIBITION was 11.4%. For `Cc1n[nH]c(C)c1NC(=O)NCc1ccccn1`, the INHIBITION was 8.59%. Work on `COC(=O)c1cc(OCC2CCC2)cc(C(=O)N[C@@H]2CNCC[C@H]2O)c1` yielded an INHIBITION of 11.9%. `COc1ccc(S(=O)(=O)N[C@H]2CN(C(C)=O)C[C@@H]2C(C)C)cc1F` showed an INHIBITION of 17.7%. Compound `Cc1cnccc1-c1cnn(CCNC(=O)c2cccnc2)c1C1CC1` has an INHIBITION of 16.5%. Compound `Cn1cc(CCC(=O)N2CCCC(n3cncn3)C2)cn1` (stereo not drawn) has an INHIBITION of 19.4%. `Cc1nc(C)n(CC2CN(Cc3cccc(OC(C)C)c3)CCO2)n1` (stereo not drawn) showed an INHIBITION of 45.7%. For `O=C(Cc1ccc2c(c1)CCO2)N1CCN(c2ccccn2)CC1`, the INHIBITION was -13.5%. Work on `COc1ccccc1OCC(=O)NS(=O)(=O)c1ccc(C)s1` yielded an INHIBITION of 25.1%. With `CCOc1ccc(-c2nc(C(=O)NCC3CCOC3)cs2)cc1` (stereo not drawn) the INHIBITION was -16%. `CN(CC(=O)Nc1cc(C(C)(C)C)n[nH]1)S(C)(=O)=O` was tested, and the INHIBITION was 3.63%. With `O=C(NCc1cccnc1)N1CCn2c(Cn3cccn3)cnc2C1` the INHIBITION was 57.9%. In the case of `CC(C)CN1CCN(C)C2(CCN(c3nccs3)CC2)C1=O`, the INHIBITION is reported as 45.2%. For `CN(CCOc1ccc(Br)cc1)Cc1cscn1`, the INHIBITION was -62.6%. Compound `O=C(NCc1cccs1)c1nc2c(o1)CN(C(=O)c1cccnc1)C2` has an INHIBITION of -4.4%. Compound `Cc1ccc(CN2CCCC3(COCCN(Cc4c[nH]nn4)C3)C2)s1` (stereo not drawn) has an INHIBITION of 65.6%. With `O=C(CCNc1ncccn1)Nc1ccc(Cn2cncn2)cc1` the INHIBITION was -4.56%. For `CCn1cc(CN2CCC(c3[nH]ncc3S(C)(=O)=O)C2)cn1` (stereo not drawn), the INHIBITION was 41.2%. `c1ccc(CN2CCN(Cc3cnc(C4CCCCO4)nc3)CC2)cc1` (stereo not drawn) gave an INHIBITION of 10.9%. `CN1CCN(C2CCN(CCOc3cccc(F)c3)CC2)C1=O` was tested, and the INHIBITION was 5.9%. `CCn1c(C2CCN(C(=O)CCc3cc(Cl)no3)CC2)nn(C)c1=O` showed an INHIBITION of 0%. `Cc1ccc2nc(-c3nc4c([nH]3)CC(C)(C)CNC4=O)cn2c1` showed an INHIBITION of 16.9%. `O=C(Cc1cc(-c2ccc3c(c2)OCO3)on1)NC1CCCC1` gave an INHIBITION of 14.6%. `c1ccc2c(NC3CCc4ncnn4C3)ncnc2c1` (stereo not drawn) showed an INHIBITION of 63.8%. Compound `O=C(NCC1CC1)c1nc2c(o1)CN(CC1CC1)C2` has an INHIBITION of -48.4%. Work on `CC(=O)Nc1cc(Br)cnc1OCC(F)(F)F` yielded an INHIBITION of 30.3%. For `CC(=O)c1cnc(NCCN2CCCC2)nc1C`, the INHIBITION was 33.1%. In the case of `Oc1nc(N2CCOCC2)nc2nccc(-c3ccccn3)c12`, the INHIBITION is reported as -21.3%. Work on `N#Cc1ccc(NC2CCN(c3ncccn3)CC2)cc1C(F)(F)F` yielded an INHIBITION of 68.2%. `Cc1nccc(C(=O)N2CCCN(Cc3nccn3C(C)C)CC2)n1` showed an INHIBITION of 29.3%. For `CC(Cc1cccnc1)Nc1ncnc2cccc(F)c12` (stereo not drawn), the INHIBITION was -3.43%. In the case of `CCN(C)c1ncnc2c1CCN(C(=O)N(C)C)CC2`, the INHIBITION is reported as -64.7%. `COCCOCC(=O)N1CCC(O)(c2ccc3nc(C)ccc3c2)CC1` was tested, and the INHIBITION was -18.5%. For `Cc1nc(C(C)C)sc1C(=O)NCCn1nc2ccccn2c1=O`, the INHIBITION was -22.5%. `Cc1ccc(C(=O)NS(=O)(=O)c2cc(Br)ccc2C)c(=O)[nH]1` showed an INHIBITION of 25.6%. `Cc1nn(C)c2c(=O)n(C(C)C)c(NCCc3ccccc3)nc12` showed an INHIBITION of 87.2%. In the case of `CN(C)S(=O)(=O)N1C[C@@H]2C[C@H](C(=O)NCc3ccccc3)[C@H](C1)O2`, the INHIBITION is reported as 21.5%. `CN(CCNC(=O)N1CCN(Cc2ccon2)CC1)C1CCCC1` gave an INHIBITION of -6.02%. In the case of `CC(=O)Nc1ncc(S(=O)(=O)Nc2cccc(O)c2)s1`, the INHIBITION is reported as 13.5%. `COCC(=O)NCc1cc(=O)n2c(n1)CN(Cc1cccs1)CCC2` showed an INHIBITION of 25.8%.
